This is a sample that favours compounds with a hit; in the whole collection about 1.6% have one here.
Peg3 imprint – genomic imprint erasure induction; mouse ES Peg3-LacZ reporter, beta-gal luminescence, 40 h; 110,000 tested, 0.02% active; Potency, µM (titrated, usually from 60.7 µM), usual class: activators; AID 1948
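Gelatin-coated wells received 300 freshly trypsinized female ES cells with a Peg3LacZ-Neo reporter on the maternal allele, then incubated 40 hours at 37C. BetaGlo was added for 5 minutes at room temperature before a single luminescence read.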
p53ts 32C kill – cytotoxicity in p53ts cells at permissive temperature. H1299-p53A138V at 32C, ATP luminescence viability, 24 h. Potency, µM (top dose mostly 46.1 µM), hits mostly cytotoxic. 130,000 tested, 0.93% active; note: nearly all actives have a fitted effect of over 55% in size
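H1299-p53 A138V cells (temperature-sensitive p53) exposed 24 h to up to 46 uM compound at 32C, where p53 is wild-type in conformation. Viability read as ATP luminescence and normalised to DMSO and 100 uM tamoxifen. AC50 fitted with the Hill equation.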
p53ts 39C kill – cytotoxicity in p53ts cells at nonpermissive temperature; Potency, µM (highest dose often 46.1 µM), most hits filed as cytotoxic; H1299-p53A138V viability at 39C, ATP luminescence, 24 h; AID 902; 130,000 tested, 1.5% active; note: nearly all actives have a fitted effect of over 55% in size
Numbers stand for hits; [ ] = dose if it differs, or a comment. Calls come from the whole dose curve; as a rule, active = well fitted curve in the direction sought with a large enough effect; inconclusive = small, poorly fitted or top-dose-only effect, or another doubt; inactive = no such curve, though single readings can be large; an effect the other way counts as inactive or inconclusive.

`COc1ccc(CNC(=O)c2cc3cc(C)ccc3n2C)cc1` gave Peg3 imprint inactive[10.9 µM], p53ts 32C kill inconclusive and p53ts 39C kill inconclusive.
For Cc1cccc(NC(=O)C2CCCN(c3nc4ccccc4s3)C2)c1C (centres undefined) the results were Peg3 imprint inactive[10.9 µM], p53ts 32C kill inactive and p53ts 39C kill inactive.
`COc1ccc(C(=O)N2CCC3(CCCN(C(=O)Nc4cccc(C#N)c4)C3)CC2)cc1` gave p53ts 32C kill inactive and p53ts 39C kill inactive.
`O=C(Nc1ccc(Cl)cc1)N1CCC(c2ccccc2)C1` (centres undefined) gave Peg3 imprint inactive[10.9 µM], p53ts 32C kill inconclusive and p53ts 39C kill 12.6µM.
`O=C(OC1CCc2ccccc2C1=O)c1ccccc1O` (centres undefined) gave Peg3 imprint inactive, p53ts 32C kill inactive and p53ts 39C kill inactive.
For COc1cc2c(C#N)c(N3CCN(c4ccccc4OC)CC3)nc(N)c2c(N)n1 the results were Peg3 imprint inactive, p53ts 32C kill inconclusive and p53ts 39C kill inconclusive.
Screening COc1cc(-c2noc(-c3ccc(N4CCN(C)CC4)c([N+](=O)[O-])c3)n2)cc(OC)c1OC returned Peg3 imprint inactive[10.9 µM], p53ts 32C kill inactive and p53ts 39C kill inactive.
For O=C(N/N=C/c1ccc(O)cc1O)c1cc(-c2ccccc2)n[nH]1 the results were p53ts 32C kill inactive and p53ts 39C kill 10µM.
`Cc1ccc(-n2nc(C)c3c(C)c(CCC(=O)NCc4ccc(Cl)cc4)c(C)nc32)cc1` gave Peg3 imprint inactive[10.9 µM], p53ts 32C kill inactive and p53ts 39C kill inactive.
For O=c1c(-c2ccc3c(c2)OCCO3)coc2cc(O)cc(O)c12 the results were Peg3 imprint inactive, p53ts 32C kill 13µM and p53ts 39C kill 7.9µM.
`CCN(CC)CCn1c(NCc2ccc(OC)cc2)nc2ccccc21` gave Peg3 imprint inactive, p53ts 32C kill inactive and p53ts 39C kill inactive.
Screening O=C1C(=O)c2ccc(-c3ccccc3)cc2-c2ccccc21 returned p53ts 32C kill inactive and p53ts 39C kill inactive.
For O=C(CSc1nc(-c2ccccc2)no1)N1CCN(c2ccccc2F)CC1 the results were Peg3 imprint inactive[10.9 µM], p53ts 32C kill inactive and p53ts 39C kill inactive.
For Cc1ccc(C(=O)Nc2nc3ccccc3c(=O)s2)cc1 the results were p53ts 32C kill 12.6µM and p53ts 39C kill 15.8µM.
Screening Nc1ccc2oc(-c3ccccc3Br)nc2c1 returned Peg3 imprint inactive[10.9 µM], p53ts 32C kill 12.6µM and p53ts 39C kill 12.6µM.
For CC(C)c1ccc2oc(-c3cccc(NC(=O)c4ccc5c(c4)OCCO5)c3)nc2c1 the results were Peg3 imprint inactive[10.9 µM], p53ts 32C kill inconclusive and p53ts 39C kill 10µM.
For CCOc1ccc(-c2cc(C(=O)NCc3ccc(C)cc3)c3ccccc3n2)cc1 the results were Peg3 imprint inactive[10.9 µM], p53ts 32C kill inactive and p53ts 39C kill inactive.
For O=C(NCc1cccc(F)c1)C1CCCN(C(=O)N2CCOc3ccccc32)C1 (centres undefined) the results were Peg3 imprint inactive[10.9 µM], p53ts 32C kill inactive and p53ts 39C kill inactive.
CCOC(=O)c1c(NC(=O)CCCOc2ccc(Cl)cc2)sc2c1CCC2 was read as Peg3 imprint inactive[10.9 µM], p53ts 32C kill inactive and p53ts 39C kill inactive.
COc1cc2c(cc1NC(=O)/C=C/c1cc(OC)c(OC)c(OC)c1)oc1ccccc12 was read as p53ts 39C kill inactive.
`CN(C)C(=O)c1ccc(-c2nc(-n3ccnc3)c3ccccc3n2)cc1` gave Peg3 imprint inactive, p53ts 32C kill 7.9µM and p53ts 39C kill 10µM.
Screening COc1ccccc1N1CCN(C(=O)CSc2nc(-c3ccc(C(C)C)cc3)no2)CC1 returned Peg3 imprint inactive[10.9 µM], p53ts 32C kill 7.94µM and p53ts 39C kill inconclusive.
Screening Cc1sc2nc3ccc(N4CCCC4)nn3c(=O)c2c1C returned Peg3 imprint inactive, p53ts 32C kill inactive and p53ts 39C kill inconclusive.
Cc1ccc(C)c(NC(=O)c2ccc3nc(CCc4ccccc4)oc3c2)c1 was read as Peg3 imprint inactive[10.9 µM], p53ts 32C kill inactive and p53ts 39C kill inactive.
`CCCCN(C)CCCNC(=O)C1CCN(S(=O)(=O)CC)CC1` gave Peg3 imprint inactive[10.9 µM], p53ts 32C kill inactive and p53ts 39C kill inactive.
`O=C(Nc1ccc(N2CCCCC2)cc1)c1ccccc1` gave p53ts 32C kill 5µM and p53ts 39C kill 13µM.
Screening CCOc1ccc(-c2cc(C(=O)N3CCN(c4ccc(C)cc4)C(C)C3)c3ccccc3n2)cc1 (centres undefined) returned Peg3 imprint inactive[10.9 µM], p53ts 32C kill 16µM and p53ts 39C kill 20µM.
`O=c1c2cc3c(cc2nc2sc(Nc4ccccc4)nn12)OCO3` gave Peg3 imprint inactive[10.9 µM], p53ts 32C kill 12.6µM and p53ts 39C kill 15.8µM.
`O=C(Nc1nc2ccccc2[nH]1)C1CCCO1` (centres undefined) gave Peg3 imprint inactive, p53ts 32C kill inactive and p53ts 39C kill inactive.
Cc1ccc(Nc2c(-c3ccccn3)nc3ccc(Br)cn23)cc1 was read as Peg3 imprint inactive[10.9 µM], p53ts 32C kill inactive and p53ts 39C kill inactive.
For Cc1ccc(C)c(Nc2nn3c(=O)c4cc5c(cc4nc3s2)OCO5)c1 the results were Peg3 imprint inactive[10.9 µM], p53ts 32C kill inactive and p53ts 39C kill inactive.
O=C(CSc1nccn1Cc1ccccc1)NCc1ccco1 was read as Peg3 imprint inactive[10.9 µM], p53ts 32C kill inactive and p53ts 39C kill inactive.
For Cc1cc(C(=O)OCC(=O)N2CCOCC2)c2ccccc2n1 the results were Peg3 imprint inactive, p53ts 32C kill inactive and p53ts 39C kill inactive.
For c1cncc(-c2nccc(NCc3cccs3)n2)c1 the results were Peg3 imprint inconclusive, p53ts 32C kill inactive and p53ts 39C kill inactive.
`CN(C)c1ccc(CNC(=O)c2cc3ccccn3n2)cc1` gave Peg3 imprint inactive[10.9 µM], p53ts 32C kill inactive and p53ts 39C kill inactive.
For c1cncc(-c2nnc(-c3cccs3)o2)c1 the results were Peg3 imprint inactive, p53ts 32C kill inactive and p53ts 39C kill inactive.
`COc1ccc(-c2cc(C(F)(F)F)nc(S(C)(=O)=O)n2)cc1` gave Peg3 imprint inactive[10.9 µM], p53ts 32C kill inconclusive and p53ts 39C kill 20µM.
Screening COCCCN1C(=O)c2[nH]nc(-c3ccccc3O)c2C1c1ccc(Cl)cc1 (centres undefined) returned Peg3 imprint inactive, p53ts 32C kill inactive and p53ts 39C kill inactive.

Compound activity (PubChem)
